Experimental data from PubChem BioAssay AID1159580 (chemical genetic matrix, 2015).
“And” between values parts separate entries of the source, which are not always exact repeats. Identical values can stand only once. The campaign covered roughly 5,500 compounds. About 2,000 (36%) were called active. About 18% were inconclusive and are not listed. Rule as the data show it: active = normalized growth mostly below about 0.91 (no sharp cut-off); inconclusive = no clear call, values can overlap the other calls; inactive = mostly above about 0.92. The list shows a part of the results.

Assay: chemical genetic growth profiling, strain panel (AID 1159580);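 also: tested at 20 µM; growth read once vehicle control cultures reached saturation at 30 °C; 1 = growth at the plate median or of vehicle wells; lower values mean less growth of the strain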
Conditions: S. cerevisiae deletion strains, growth OD

Measured: normalized growth

CN(C)CC/C=C1/c2ccccc2COc2ccccc21
inactive: locus YAL021C, strain ccr4, hits give low values 0.99 | locus YAL026C, strain drs2, hits give low values 1.03 | locus YAL030W, strain snc1, hits give low values 1.02 | locus YBL061C, strain skt5, hits give low values 1.02 | locus YBR009C, strain hhf1, hits give low values 1.01 | locus YBR021W, strain FUR4, hits give low values 0.991 | locus YBR023C, strain chs3, hits give low values 1.03 | locus YBR171W, strain sec66, hits give low values 1.05 | locus YBR229C, strain ROT2, hits give low values 1 | locus YBR231C, strain swc5, hits give low values 1.04 | locus YBR279W, strain paf1, hits give low values 1.01 | locus YCL011C, strain gbp2, hits give low values 1.03 | locus YCL016C, strain dcc1, hits give low values 1.02 | locus YCL029C, strain bik1, hits give low values 1.02 | locus YCL069W, strain vba3, hits give low values 1.03 | locus YCR088W, strain abp1, hits give low values 1.03 | locus YDL005C, strain med2, hits give low values 1.05 | locus YDL035C, strain GPR1, hits give low values 1.03 | locus YDL040C, strain nat1, hits give low values 1.02 | locus YDL074C, strain BRE1, hits give low values 1.01 | locus YDL101C, strain DUN1, hits give low values 1.02 | locus YDL134C, strain PPH21, hits give low values 1.01 | locus YDL185W, strain tfp1, hits give low values 1.03 | locus YDL192W, strain arf1, hits give low values 1.03 | locus YDR001C, strain nth1, hits give low values 1.01 | locus YDR069C, strain doa4, hits give low values 1.02 | locus YDR101C, strain arx1, hits give low values 0.992 | locus YDR137W, strain rgp1, hits give low values 1.14 | locus YDR159W, strain sac3, hits give low values 1.05 | locus YDR162C, strain NBP2, hits give low values 1.02 | locus YDR195W, strain ref2 1.05 | locus YDR297W, strain sur2, hits give low values 1.03 | locus YDR318W, strain mcm21, hits give low values 1.02 | locus YDR334W, strain swr1, hits give low values 1.02 | locus YDR335W, strain msn5, hits give low values 1.02 | locus YDR388W, hits give low values 1.03 | locus YDR392W, strain spt3, hits give low values 0.987 | locus YDR502C, strain sam2, hits give low values 1.02 | locus YEL003W, strain gim4, hits give low values 1.03 | locus YEL037C, strain rad23, hits give low values 1.02 | locus YEL061C, strain CIN8 (second series), hits give low values 1.02 | locus YEL061C, strain CIN8, hits give low values 1.01 | locus YER015W, strain faa2, hits give low values 0.977 | locus YER016W, strain bim1, hits give low values 1.01 | locus YER110C, hits give low values 1.02 | locus YER111C, strain swi4, hits give low values 1.03 | locus YER155C, strain BEM2 (second series), hits give low values 1.01 | locus YER155C, strain BEM2, hits give low values 1.01 | locus YER167W, strain BCK2, hits give low values 1.01 | locus YFR010W, strain ubp6, hits give low values 1.02 | locus YGL078C, strain dbp3, hits give low values 1.01 | locus YGL086W, strain mad1, hits give low values 1 | locus YGL167C, strain pmr1, hits give low values 1.03 | locus YGL173C, strain kem1, hits give low values 1.03 | locus YGL227W, strain vid30, hits give low values 1.01 | locus YGL240W, strain doc1, hits give low values 1 | locus YGL248W, strain PDE1, hits give low values 1 | locus YGL253W, strain hxk2, hits give low values 1.02 | locus YGR078C, strain PAC10, hits give low values 1.01 | locus YGR135W, strain pre9, hits give low values 1.03 | locus YGR229C, strain SMI1, hits give low values 1.02 | locus YGR252W, strain gcn5, hits give low values 0.972 | locus YHR013C, strain ard1, hits give low values 0.983 | locus YHR027C, strain rpn1, hits give low values 0.983 | locus YHR030C, strain SLT2, hits give low values 1.02 and 1.03 | locus YHR079C, strain IRE1 (second series), hits give low values 1.03 | locus YHR079C, strain IRE1, hits give low values 1.06 | locus YHR094C, strain hxt1, hits give low values 1.01 | locus YHR129C, strain ARP1, hits give low values 1.01 | locus YHR142W, strain chs7, hits give low values 1.02 | locus YHR200W, strain rpn10, hits give low values 1.04 | locus YIL066C, strain RNR3, hits give low values 1.02 | locus YIL073C, strain SPO22, hits give low values 1.11 | locus YIL125W, strain kgd1, hits give low values 1.01 | locus YIR030C, strain dcg1, hits give low values 1.01 | locus YJL092W, strain hpr5, hits give low values 1.03 | locus YJL095W, strain BCK1 (second series), hits give low values 1.03 | locus YJL095W, strain BCK1, hits give low values 0.992 and 1.03 | locus YJL115W, strain asf1, hits give low values 1.03 | locus YJL129C, strain trk1, hits give low values 1.06 | locus YJL134W, strain LCB3, hits give low values 1.01 | locus YJL154C, strain vps35, hits give low values 1.02 | locus YJL164C, strain tpk1, hits give low values 1.02 | locus YJL166W, strain qcr8, hits give low values 1.01 | locus YJL168C, strain set2, hits give low values 1.01 | locus YJL187C, strain SWE1 (second series), hits give low values 1.01 | locus YJR043C, strain POL32, hits give low values 1.01 | locus YJR066W, strain TOR1, hits give low values 0.931 | locus YKL009W, strain mrt4, hits give low values 1.03
